# Most compounds without a hit are left out; they make up all but 9% or so of the library.
# PLK1 PBD inh = inhibitors of human PLK1 polo-box domain binding | Plk1 PBD binding of FITC phosphopeptide, fluorescence polarization | P53350 | 2.8% of 360,000 active | Potency, µM, without a hit: max response, negative = inhibition, most hits filed as inhibitors; further: series mostly up to about 57 µM; on the % scale 0 is the no-effect control and ±100 the full control effect; nearly all actives have a fitted effect of over 65% in size
# Target sequence (P53350 whole entry, looked up, the tested form may be a part): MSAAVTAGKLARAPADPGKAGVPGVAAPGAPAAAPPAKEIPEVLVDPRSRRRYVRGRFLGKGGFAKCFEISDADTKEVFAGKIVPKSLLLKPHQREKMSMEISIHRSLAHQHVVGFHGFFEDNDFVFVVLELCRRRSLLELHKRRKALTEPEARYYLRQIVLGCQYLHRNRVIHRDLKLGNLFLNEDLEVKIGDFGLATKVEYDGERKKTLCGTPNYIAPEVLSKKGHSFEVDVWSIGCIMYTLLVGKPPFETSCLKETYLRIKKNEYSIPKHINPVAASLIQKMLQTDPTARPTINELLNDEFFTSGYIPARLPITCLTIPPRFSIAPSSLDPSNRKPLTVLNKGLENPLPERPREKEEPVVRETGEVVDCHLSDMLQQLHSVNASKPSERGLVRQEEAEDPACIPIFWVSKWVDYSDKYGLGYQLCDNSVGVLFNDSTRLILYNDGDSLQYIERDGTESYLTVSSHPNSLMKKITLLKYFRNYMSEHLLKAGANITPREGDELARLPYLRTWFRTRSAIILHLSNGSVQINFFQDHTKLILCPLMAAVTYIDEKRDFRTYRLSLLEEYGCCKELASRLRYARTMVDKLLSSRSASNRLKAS
# G9a block = G9a (human) methyltransferase inhibition | G9a H3K9 monomethylation, AlphaScreen, 2 h | AID 504332 | Q96KQ7 | 8.8% of 350,000 active | Potency, µM (highest dose often 102 µM), without a hit: at the highest dose activity, negative = inhibition, usual class: inhibitors; further: on the % scale 0 is the no-effect control and ±100 the full control effect; nearly all actives have a fitted effect of over 75% in size
#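 AlphaScreen read-out: biotin-H3K9 peptide (500 nM) methylation by 20 nM enzyme with 20 uM SAM, 2 h at room temperature after 15 min compound preincubation; anti-monomethyl H3K9 antibody plus donor/acceptor beads, 10 min dark.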
# ALOX12 inh = blocks human arachidonate 12S-lipoxygenase; P18054; purified 12hLO, xylenol orange hydroperoxide absorbance; Potency, µM (doses to about 108 µM), without a hit: at the highest dose activity change, negative = inhibition, usual class: inhibitors; 1.1% of 580,000 active; AID 1671190; further: on the % scale 0 is the no-effect control and ±100 the full control effect
#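 Purified human 12hLO at 150 nM in 25 mM Hepes, 0.01% Triton X-100, pH 7.0, preincubated 15 min at room temperature with compound. Reaction started with 40 uM arachidonic acid, 30 min at room temperature. Hydroperoxide measured by Fe-xylenol orange, 573/405 nm absorbance ratio.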
# JMJD2A Tudor inh = inhibitors of human JMJD2A Tudor domain | O75164 | AlphaScreen JMJD2A-Tudor / H3K4me3 peptide binding | Potency, µM (highest dose often 114 µM), for the others: at the highest dose activity change, negative = inhibition, actives largely listed as inhibitors | 4.4% of 390,000 active; further: on the % scale 0 is the no-effect control and ±100 the full control effect; nearly all actives have a fitted effect of over 50% in size
# HP1b chromo inh = HP1-beta chromodomain-methylated histone interaction inhibition. P83916. AlphaScreen HP1-beta / biotin-H3K9me3 peptide binding. Potency, µM (titrated, usually from 114 µM), for the others: at the top dose activity change, negative = inhibition, most hits filed as inhibitors. 0.56% of 390,000 active; further: nearly all actives have a fitted effect of over 70% in size
#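 AlphaScreen: HP1-beta (50 nM) preformed 30 min with biotin-H3(1-18)K9me3 peptide (50 nM) in PBS pH 7.4, 0.01% Tween-20. Compound added for 30 min at RT, then streptavidin donor/nickel chelate acceptor beads (10 ug/mL) for 30 min.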
# BAZ2B inh = inhibitors of human BAZ2B bromodomain; Q9UIF8; AlphaScreen BAZ2B-H3K14Ac peptide displacement; Potency, µM (titrated, usually from 114 µM), without a hit: top-dose activity change, negative = inhibition, hits mostly inhibitors; 4.4% of 360,000 active; AID 504333; further: on the % scale 0 is the no-effect control and ±100 the full control effect; nearly all actives have a fitted effect of over 60% in size
#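 In this displacement format the biotinylated H3(5-23) peptide acetylated at Lys14 serves as ligand at 50 nM, with BAZ2B at 50 nM in PBS pH 7.4 containing 0.01% Tween-20. Donor and acceptor beads are 10 ug/mL final.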
# The depositor's hits bear a star; u = inconclusive; x = no result given; ! = not active in a repeat; [ ] = dose if it differs, or a comment. The call rests on the fitted dose curve; in most records, active means well fitted curve in the direction sought with a large enough effect; inconclusive means small, poorly fitted or top-dose-only effect, or another doubt; inactive means no such curve, though single readings can be large; an effect the other way counts as inactive or inconclusive. Potency means the concentration at half of the fitted maximal effect.
SMILES,PLK1 PBD inh,G9a block,ALOX12 inh,JMJD2A Tudor inh,HP1b chromo inh,BAZ2B inh
O=c1[nH]c(=O)n(CCC2=CCCCC2)c(O)c1C=NCc1cccnc1,-3.1%,50.1µM*,22.6%,-4.5%,25.5%,-0.7%
CCOP(=O)(C#CC(C)(C)C)C(C)(O)c1ccccc1 (stereo unspecified),-6.2%,-4.1%,0.8%,4.5%,27.3%,1.3%
CC(C)NS(=O)(=O)c1ccc(OCC(=O)N2CCN(Cc3ccccc3)CC2)cc1,-10.8%,x,0.0%,-13.5%,10.3%,x
COC(=O)C1=C(c2ccc(F)cc2OCc2ccccc2)C[C@@H]2CC[C@H]1N2C,-2.8%,-3.8%[2.33 µM],-7.1%,-33.8%,11.6%,0.5%
Nc1ccc(N=Nc2ccccc2)cc1,-9.7%,44.7µM*,-10.1%,44.7µM*,u,22.4µM*
CCCc1cc(=O)oc2cc(OCC(=O)N3CCN(Cc4ccc5c(c4)OCO5)CC3)ccc12,-4.8%,-36.0%,8.7%,-31.9%,22.8%,50.1µM*
NCCc1ccc(OC(F)F)cc1,x,x,-11.3%,x,x,x
O=[N+]([O-])c1ccc(-c2ccc(C=Nc3cccc4ccccc34)o2)cc1,-12.1%,6.31µM*,-6.9%,15.8µM*,u,39.8µM*
S=P(N1CCOCC1)(N1CC1)N1CC1,2.8%,x,-14.8%,-18.2%,-7.4%,x
COc1cccc(CNCCc2c[nH]c3ccccc23)c1,4.4%,20.5%[2.33 µM],-23.0%,3.55µM*,-24.9%,79.4µM*
N#CC(C#N)=Cc1cc(O)c(O)c(O)c1,x,8.91µM*,u,x,x,x
COc1c(O)cc2c(c1OC)-c1ccc(OC)c(=O)cc1C(NC(C)=O)CC2 (stereo unspecified),-8.0%,x,11.4%,-7.6%,27.2%,x
CN1C(=O)N(C)C(=O)C2(Cc3cc([N+](=O)[O-])ccc3N(C)C2)C1=O,7.3%,-0.3%,-23.3%,-1.4%,30.5%,-6.2%
C[C@]12CC[C@@H]3c4ccc(O[C@@H]5O[C@H](C(=O)O)[C@@H](O)[C@H](O)[C@H]5O)cc4CC[C@H]3[C@@H]1C[C@@H](O)[C@@H]2O,-11.0%,u,u,-12.2%,25.3%,-0.6%
COCCN1C(=O)NC(=O)/C(=C\c2ccc(F)cc2)C1=O,13.4µM*,u,-15.3%,0.0%,41.6%,-13.4%
CC1[C@H]2Cc3ccc(O)cc3[C@]1(C)CCN2CCc1ccccc1 (stereo partly specified),-5.5%,x,u,-16.6%,38.7%,x
Cc1cc(C=C2C(=O)N(C)C(=S)N(C)C2=O)c(C)n1-c1ccncc1,u,50.1µM*,144.9%,44.7µM*,u,-25.0%
COc1ccc(/C=N/NC(=O)c2cccc([N+](=O)[O-])c2)cc1OC,-9.7%,x,-11.7%,-6.5%,43.3%,-15.4%
COC(=O)C1=C(c2ccccc2OCc2ccccc2)C[C@@H]2CC[C@H]1N2C(=O)NCc1ccc(N(C)C)cc1,-1.5%,-5.6%[0.501 µM],-6.1%,20µM*,-22.8%,28.2µM*
CCC(c1nnnn1-c1ccc(OC)cc1)N1CCC(n2c(=O)[nH]c3ccccc32)CC1 (stereo unspecified),-1.2%,x,-8.5%,x,x,x
Cc1ccc(N(C)C(=O)Oc2ccc(C(=O)c3ccc(Cl)cc3)cc2)cc1,-2.3%,0.9%[59 µM],7.9%,56.5%,107.5%,1.6%
C[N+]12CCC(CC1)C(C#N)(N1CCOCC1)C2 (stereo unspecified),-0.1%,50.1µM*,u,u,21.4%,0.8%
Cc1cccnc1NC1=NCC(C)S1 (stereo unspecified),-21.5%,3.98µM*,-2.1%,-14.4%[11.4 µM],40.1%,0.0%
CCOC(=O)c1cccc(N)c1,x,u,-5.8%[22.9 µM],x,x,x
CN(C)[C@@H]1C(=O)C(C(N)=O)=C(O)[C@@]2(O)C(=O)C3=C(O)c4c(O)ccc(Cl)c4[C@@](C)(O)[C@H]3C[C@@H]12,-15.1%,u,u,56.2µM*,18.4%,17.8µM*
SMILES,PLK1 PBD inh,G9a block,ALOX12 inh,JMJD2A Tudor inh,HP1b chromo inh,BAZ2B inh
Cc1ccsc1C(=O)N1CCC2(CC1)c1nccn1-c1ccccc1CN2C,x,x,38.9%,x,x,x
Cn1ccnc1P(=S)(c1nccn1C)N1CCOCC1,26.7µM*,u,u,35.5µM*,u,u
C[C@H]1OC[C@@H](C[N+](C)(C)C)O1,-18.4%,1.58µM*,u,u,9.3%,-28.9%
CCOc1cc(C2NCc3ccccc3-n3cccc32)ccc1OC (stereo unspecified),-2.7%,u,16.3%,u,-8.5%,u
c1ccc(CCNCc2ccccc2)cc1,1.8%,5.7%,-1.9%,-9.0%,14.8%,2.8%
CC(C)C[C@H]1C(=O)N2CCC[C@H]2[C@]2(O)O[C@](NC(=O)[C@@H]3C=C4c5cccc6[nH]c(Br)c(c56)CC4N(C)C3)(C(C)C)C(=O)N12 (stereo partly specified),-6.7%,u,u,0.0%,31.9%,u
C=CC1CN2CCC1CC2[C@@H](OC(=O)c1ccc(OC)cc1)c1ccnc2ccccc12 (stereo partly specified),-10.1%,u,u,u,u,u
CNc1ccc2oc(C[C@@H]3OC4(CC[C@@H]3C)O[C@H](C(C)C(=O)c3ccc[nH]3)[C@H](C)C[C@H]4C)nc2c1C(=O)O (stereo partly specified),x,17.8µM*,x,x,x,x
COc1ccccc1/C=C1\C(=O)NC(=S)N(c2ccccc2)C1=O,15µM*,28.2µM*,u,28.2µM*,25.7%,-24.2%
COc1ccccc1CNC(=O)C(Cl)(Cl)Cl,x,x,5.9%,x,x,x
O=C(c1ccco1)N1CCN(C(=O)c2ccc(COc3ccc(Cl)cc3Cl)o2)CC1,-18.4%,x,-48.8%,89.1µM*,-19.8%,x
CN(C)c1ccc(C(O)P(=O)(OC2CCCCC2)OC2CCCCC2)cc1 (stereo unspecified),-10.1%,-17.8%[59 µM],0.0%,u,-5.3%,44.7µM*
CC(=O)NCC1=C(c2cccc3ccccc23)C[C@@H]2CC[C@H]1N2Cc1ccco1,-7.2%,x,-6.5%,x,x,x
COCCOC1CCN(C(=O)c2nn(C)c3ccccc23)CC1,x,x,15.6%,x,x,x
Cc1ccccc1N1C(=O)NC(=O)/C(=C\c2ccc3c(c2)CCCN3Cc2ccccc2)C1=O,u,10µM*,u,50.1µM*,u,35.5µM*
Cn1c(=O)c2[nH]cnc2n(C)c1=O,-1.4%,3.36µM*!,u,-15.1%,-25.5%,u
CCOc1cccc(OCC)c2c(C)[n+](CC3CCCO3)c(C)c1-2 (stereo unspecified),-15.9%,u,x,35.5µM*,-1.3%,25.1µM*
O=c1[nH]c(=O)n(Cc2ccc(F)cc2)c(O)c1C=NCCN1CCCCC1,-11.5%,-3.2%[12.7 µM],-6.4%,-28.9%,28.9%,-29.1%
Nc1cc(Cl)c2nonc2c1[N+](=O)[O-],-0.5%,31.6µM*,u,-12.6%,42.2%,13.1%
Cc1c(C(=O)c2ccccc2)c2ccccc2n1C,2.1%,23.8%[12.7 µM],4.1%,-0.7%,44.2%,-1.2%
